Measured values taken from PubChem BioAssay AID493231 (Broad Institute, 2011).
Measured potencies and affinities stand elsewhere.

Target: Acyl-homoserine lactone acylase PvdQ (Pseudomonas aeruginosa (strain ATCC 15692 / DSM 22644 / CIP 104116 / JCM 14847 / LMG 12228 / 1C / PRS 101 / PAO1)) (UniProt Q9I194)
Assay: P. aeruginosa PvdQ acylase inhibitors, dose response, biochemical, fluorescence, plate reader and imaging, cherry-picks (AID 493231);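 further: 0% = neutral control wells and -100% = reference inhibitor wells; more negative values mean stronger inhibition of the acylase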
Details: purified PvdQ acylase, fluorogenic substrate; series mostly up to 10 µM; activity change, negative = inhibition: at the top concentration; call rule not given here

Acyl-homoserine lactone acylase PvdQ (Pseudomonas aeruginosa (strain ATCC 15692 / DSM 22644 / CIP 104116 / JCM 14847 / LMG 12228 / 1C / PRS 101 / PAO1)), sequence (Q9I194 whole entry, looked up): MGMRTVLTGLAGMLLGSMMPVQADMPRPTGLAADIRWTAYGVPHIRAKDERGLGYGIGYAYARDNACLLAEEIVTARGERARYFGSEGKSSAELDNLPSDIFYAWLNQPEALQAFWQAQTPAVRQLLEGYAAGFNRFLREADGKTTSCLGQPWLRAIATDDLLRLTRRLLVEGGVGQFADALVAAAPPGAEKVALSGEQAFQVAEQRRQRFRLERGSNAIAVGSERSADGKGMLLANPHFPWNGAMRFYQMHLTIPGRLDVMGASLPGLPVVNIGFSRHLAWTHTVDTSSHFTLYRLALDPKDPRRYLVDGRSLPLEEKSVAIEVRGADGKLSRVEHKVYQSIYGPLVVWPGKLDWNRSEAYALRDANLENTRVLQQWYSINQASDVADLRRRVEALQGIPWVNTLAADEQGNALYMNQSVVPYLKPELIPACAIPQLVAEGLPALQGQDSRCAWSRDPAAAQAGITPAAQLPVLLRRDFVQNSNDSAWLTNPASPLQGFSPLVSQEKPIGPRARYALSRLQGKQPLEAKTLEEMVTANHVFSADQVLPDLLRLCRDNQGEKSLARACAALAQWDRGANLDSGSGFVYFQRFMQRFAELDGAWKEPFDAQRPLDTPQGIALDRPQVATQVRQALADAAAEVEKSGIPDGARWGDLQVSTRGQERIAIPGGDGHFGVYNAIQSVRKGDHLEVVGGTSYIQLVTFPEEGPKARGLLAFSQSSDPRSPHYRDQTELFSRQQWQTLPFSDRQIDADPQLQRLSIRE

Activity change, negative = inhibition, inactive:
CC(=O)c1ccc2c3c(cc(C)c2c1)CCCC3 1.76 unspecified
CCOc1ccccc1NC(=S)N1CCC(NC(=O)NC23CC4CC(CC(C4)C2)C3)CC1 0.032 unspecified
CCn1c(SCC(=O)N/N=C/c2ccc(C)o2)nnc1-c1ccc(C(C)(C)C)cc1 8.31 unspecified
CCCc1nc2sc3ccccc3c(=O)c2c(=O)n1Cc1ccccc1 11 unspecified
CN(C)C(=O)Nc1ccccc1 -5.76 unspecified
Cc1cc(NCCCn2ccnc2)n2nc(-c3ccc(Cl)cc3)cc2n1 4.65 unspecified
O=C(O)c1cccc(CN2C(=O)c3ccccc3C2=O)c1 5 unspecified
Cc1cc(=O)n2nc(N3CCCC(C(=O)N4CCOCC4)C3)sc2n1 (stereo not drawn) -2.15 unspecified
CC1CC(Nc2ccccc2)c2ccccc2N1C(=O)c1ccco1 (stereo not drawn) 5.12 unspecified
Cc1ncc(CN2CCN(Cc3ccc(F)cc3)C(CCO)C2)s1 (stereo not drawn) 10.5 unspecified
CCOC(=O)CC(NC(=O)c1ccco1)c1ccccc1Cl (stereo not drawn) 4.68 unspecified
Cc1ccc(O)c(NC(=S)NC(=O)/C=C/c2ccco2)c1 9.83 unspecified
CCN(c1ccccc1)S(=O)(=O)c1cc(C(=O)Nc2ccccc2Cl)ccc1F 2.14 unspecified
COC(=O)c1ccc(-c2nc3ccccc3[nH]2)cc1 -13.8 unspecified
CCSc1nc2cc(OC)c(OC)cc2c(=O)n1CC 3.52 unspecified
CCOC(=O)c1[nH]c2c(c1C)C(=O)CC(c1ccco1)C2 (stereo not drawn) -96.1 unspecified
COc1ccc(Cl)cc1C(=O)Nc1ccc(N(C)C(C)=O)cc1 8.04 unspecified
O=C(O)CC1S/C(=N/N=C/C=C/c2ccccc2)NC1=O (stereo not drawn) -7.29 unspecified
